From PubChem BioAssay AID1259325 (C. David Weaver Laboratory, Vanderbilt University, 2017)
Among all 63,000 compounds or so, about 30 (0.05%) were called active. The rule behind the calls is not given here. The list is a sample of the results.

Each compound was assayed against G protein-activated inward rectifier potassium channel 2 (Homo sapiens) (UniProt P48051) (assay: opens human GIRK2 potassium channels (AID 1259325)). Details: HEK293-GIRK2 thallium flux, Thallos fluorescence, MPD.
Sequence of G protein-activated inward rectifier potassium channel 2 (Homo sapiens) (P48051 whole entry, looked up): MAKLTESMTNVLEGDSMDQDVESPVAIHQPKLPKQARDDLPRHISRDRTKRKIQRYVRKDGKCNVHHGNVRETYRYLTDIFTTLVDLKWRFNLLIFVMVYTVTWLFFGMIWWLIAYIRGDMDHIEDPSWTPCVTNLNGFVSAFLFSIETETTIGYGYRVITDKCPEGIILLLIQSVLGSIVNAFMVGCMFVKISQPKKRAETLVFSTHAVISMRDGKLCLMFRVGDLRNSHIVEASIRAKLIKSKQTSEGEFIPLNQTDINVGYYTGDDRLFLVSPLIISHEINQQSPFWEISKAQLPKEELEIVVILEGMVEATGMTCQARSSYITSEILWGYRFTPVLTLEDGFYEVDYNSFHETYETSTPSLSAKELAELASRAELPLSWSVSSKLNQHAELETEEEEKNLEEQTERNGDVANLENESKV

outcome, inactive:
O=S(=O)(c1ccccc1F)N(CCc1cccs1)Cc1ccoc1
COc1ccc(Nc2c(C(=O)N3CCCCC3)cnc3nc(C)ccc23)cc1OC
O=S(=O)(NCCC(O)c1ccoc1)c1ccc(F)c(Cl)c1 (centres undefined)
COC(=O)c1ccc2c(=O)n(CCC(=O)NCCN3CCCc4ccccc43)c(=S)[nH]c2c1
Cc1nc2sc(C)c(C)n2c(=O)c1NC(=O)c1ccccc1C(F)(F)F
COC(=O)Nc1nc2c(s1)CN(C(=O)c1cccc(C#N)c1)CC2
COc1cc(NC(=O)c2cnccn2)ccc1N1CCCC1=O
Cc1nn(-c2ccccc2)c(C)c1N1CCN(S(=O)(=O)c2cccs2)CC1
Cn1cccc1C(=O)N1CCN(Cc2nncn2-c2ccccc2F)CC1
Cc1cn2c3c(=O)n(C/C=C/c4ccccc4)c(=O)n(C)c3nc2n1-c1ccccc1O
CCCCN(C)C(=O)c1cc2c(=O)n3ccccc3nc2n1CCCOC
COc1ccc(OC)c(S(=O)(=O)NCC(c2ccc(F)cc2)N2CCOCC2)c1 (centres undefined)
CCOC(=O)c1cnn2ccc(NC(=O)c3cnn(-c4ccccc4)c3C)cc12
COc1ccc(C(O)CN2CCN(c3cccc(C)c3C)CC2)cc1 (centres undefined)
Cc1cc(NC(=O)C2CCN(C(=O)C3(c4ccccc4)CCOCC3)CC2)no1
COc1cccc(C(=O)Oc2ccc(/C=C/c3ccccn3)cc2)c1
Nc1cc2cc(Br)ccc2cn1
COc1ncccc1C(=O)NCCn1nc(C2CC2)n(-c2ccccc2)c1=O
CCc1cc2c(=O)n(Cc3ccco3)c(SCc3cc(=O)[nH][nH]3)nc2s1
Cc1cc(N2CCN(CCO)CC2)n2nc(C(F)(F)F)c(-c3ccc(Cl)cc3)c2n1
CCOc1ccc(N(C)S(=O)(=O)c2ccsc2C(=O)NCCC2=CCCCC2)cc1
CCC(=O)Nc1cc(-c2ccco2)nn1-c1nc2c(c(=O)[nH]1)CCC2
O=C(CCC(=O)N1CC(c2nc(-c3cccs3)no2)C1)c1ccccc1
Cc1ccc(Cl)c(-n2nnc(C(=O)Nc3ccccc3Cl)c2C)c1
O=C(NCC(=O)N1CCN(c2cc(-n3cccc3)ncn2)CC1)c1ccccc1
O=C(Nc1ccc2c(c1)OCO2)Nc1ccccc1NC(=O)c1ccccc1F
O=S(=O)(NC1CCN(c2ccc(-c3ccccc3Cl)nn2)CC1)c1cccs1
O=C(CN1CCN(c2ccccc2F)C1=O)Nc1ccc(OC(F)(F)F)cc1
CCOC(=O)N1CCc2c(sc(NC(=O)c3ccc(C)c(C)c3)c2-c2nc3ccccc3s2)C1
Cc1nnc(NC(=O)C2CCN(c3ccc(-c4ccco4)nn3)CC2)s1
Cc1cc(-c2ccccc2)nc2cc(-c3nc(-c4cccs4)no3)nn12
CCCCCNC(=O)c1sc(-c2nnn(-c3ccc(F)cc3)c2C)nc1C
Cc1ccc2[nH]c3c(=O)n(CC(=O)N4CCN(c5cccc(C(F)(F)F)c5)CC4)cnc3c2c1
COc1ccc(NCCN2N=C(C)C(C)n3c2nc2c3c(=O)n(C)c(=O)n2C)cc1 (centres undefined)
